This is one part of a sample in which hits are shown more often than they occur.
nsP2pro inh – inhibitors of chikungunya virus nsP2 protease. Q8JUX6. FRET peptide cleavage, nsP2pro, fluorescence 1 h. Potency, µM (titrated, usually from 24.9 µM), for the others: at the top dose activity change, negative = inhibition, most hits filed as inhibitors. 1.1% of 31,000 active; note: nearly all actives have a fitted effect of over 60% in size
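Recombinant nsP2pro (150 nM) was preincubated with compound 15 min at room temperature in 10 mM Tris-HCl pH 8.0, 0.01% Tween 20. Peptide 2 FRET substrate (2.5 uM) was then added and fluorescence read after 1 h. Seven-point series, up to 25 uM.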
CHIKV nsP2 cell – cell-based CHIKV nsP2 protease inhibition, secondary | shares compounds with nsP2pro inh | cell-based CHIKV nsP2 protease reporter assay | Potency, µM (series often up to 51.1 µM), without a hit: at the top dose activity change, negative = inhibition, usual class: inhibitors | 10% of 450 active; note: nearly all actives have a fitted effect of over 70% in size
Target sequence (Q8JUX6 220-798 limits assumed): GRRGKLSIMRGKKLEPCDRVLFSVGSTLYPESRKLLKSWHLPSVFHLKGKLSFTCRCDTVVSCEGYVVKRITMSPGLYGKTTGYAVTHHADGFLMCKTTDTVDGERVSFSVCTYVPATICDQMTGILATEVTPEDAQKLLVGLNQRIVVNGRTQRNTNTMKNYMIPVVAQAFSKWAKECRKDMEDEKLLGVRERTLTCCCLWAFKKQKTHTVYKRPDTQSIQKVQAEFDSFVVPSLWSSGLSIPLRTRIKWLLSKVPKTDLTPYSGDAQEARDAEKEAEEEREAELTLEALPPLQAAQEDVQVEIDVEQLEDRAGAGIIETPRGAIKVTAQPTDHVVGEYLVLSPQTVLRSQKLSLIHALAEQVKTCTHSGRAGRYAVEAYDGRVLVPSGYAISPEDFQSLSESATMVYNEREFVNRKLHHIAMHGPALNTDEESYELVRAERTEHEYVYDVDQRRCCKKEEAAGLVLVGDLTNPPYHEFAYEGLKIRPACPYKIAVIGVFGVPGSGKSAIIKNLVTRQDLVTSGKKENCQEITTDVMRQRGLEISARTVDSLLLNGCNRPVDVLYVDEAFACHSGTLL
NSP2 full ctr – selectivity test for CHIKV nsP2 protease inhibitors: full-length NSP2; AID 1964101; Full-length CHIKV NSP2 protease enzymatic counterscreen; Potency, µM (top dose mostly 50.7 µM), for the others: at the top dose activity change, negative = inhibition, hits mostly inhibitors; 39% of 410 active; shares compounds with nsP2pro inh; note: nearly all actives have a fitted effect of over 65% in size
Furin counter – human furin inhibition, counterscreen for nsP2pro inhibitors; 6% of 410 active; Potency, µM (highest dose often 50.6 µM), inactives show at the highest dose activity change, negative = inhibition, actives largely listed as inhibitors; Recombinant human furin enzymatic counterscreen, fluorogenic substrate; shares compounds with nsP2pro inh; AID 1964102
NS23 peptide cs – selectivity test for CHIKV nsP2 protease inhibitors: endogenous NS2/3 peptide | Purified CHIKV nsP2 protease, endogenous NS2/3 peptide cleavage | shares compounds with nsP2pro inh | Potency, µM (titrated, usually from 51 µM), without a hit: top-dose activity change, negative = inhibition, hits mostly inhibitors | 34% of 410 active; note: nearly all actives have a fitted effect of over 55% in size
Papain counter – papain protease inhibition, counterscreen for nsP2pro inhibitors. shares compounds with nsP2pro inh. purified papain protease activity, enzymatic inhibition. Potency, µM (top dose mostly 51 µM), for the others: at the top dose activity change, negative = inhibition, actives largely listed as inhibitors. 5% of 410 active. AID 1964104
nsP2pro conf qHTS – CHIKV nsP2 protease inhibition, confirmatory qHTS | shares compounds with nsP2pro inh | CHIKV nsP2 protease enzymatic activity, qHTS | Potency, µM (doses to about 25.5 µM), for inactives: top-dose activity change, negative = inhibition, actives largely listed as inhibitors | 43% of 410 active | AID 1964105; note: nearly all actives have a fitted effect of over 75% in size
HCV NS3 4A cs – selectivity counter-screen for CHIKV nsP2 protease inhibitors: HCV NS3/4A; 20% of 410 active; Potency, µM (highest dose often 50.9 µM), actives largely listed as inhibitors; shares compounds with nsP2pro inh; AID 1964106; HCV NS3/4A protease biochemical counterscreen; note: nearly all actives have a fitted effect of over 55% in size
The depositor's hits bear a star; i = inactive; ? = inconclusive; . = no result shown; ! = not confirmed by another sample; [ ] = remark or other dose. Calls come from the whole dose curve. % is set by controls: 0 for no effect and ±100 for the full control effect; potency is the fitted concentration of half-maximal effect.

SMILES	nsP2pro inh	others
COC(=O)c1c(NC(=O)/C(C#N)=C/c2ccc(OC)cc2)sc2c1C(C(=O)OC)CC2 (stereo not drawn)	-8.4%
O=C(c1ccccn1)N1C[C@@H]2C[C@H](C1)c1ccc(NS(=O)(=O)c3cccc(F)c3)c(=O)n1C2	-5.8%
Cc1ccc(-c2cc3n(n2)CCCN(C(=O)c2cc(CN4CCOCC4)on2)C3)o1	1µM*	CHIKV nsP2 cell=-9.1%;NSP2 full ctr=14.6µM*;Furin counter=-7.3%;NS23 peptide cs=?;Papain counter=-5.3%;nsP2pro conf qHTS=7.11µM*;HCV NS3 4A cs=?
O=C(O)[C@H]1C2CCC(CC2)[C@@H]1Nc1nc(-c2c[nH]c3ncc(F)cc23)ncc1F	?	CHIKV nsP2 cell=-10.9%;NSP2 full ctr=-36.2%;Furin counter=-11.1%;NS23 peptide cs=i;Papain counter=?;nsP2pro conf qHTS=?;HCV NS3 4A cs=i
COC(=O)c1c(NC(=O)CCCOc2ccccc2C)sc2c1CCC(C)C2 (stereo not drawn)	-18.3%
N#Cc1ccccc1CN1CCN(Cc2ccccc2)CC(O)C1 (stereo not drawn)	-8.8%
CCC(=O)O[C@H]1C(C)(C)[C@H]([C@@H](O)C(=O)OC)[C@]2(C)C(=O)[C@@]1(O)[C@H]1O[C@]13C1CC(=O)O[C@@H](c4ccoc4)[C@]1(C)CCC32 (stereo partly drawn)	?	CHIKV nsP2 cell=11.5%[17.6 µM];NSP2 full ctr=?;Furin counter=-0.4%[17.3 µM];NS23 peptide cs=-11.1%[17.2 µM];Papain counter=-5.2%[17.2 µM];nsP2pro conf qHTS=?;HCV NS3 4A cs=?
O=S(=O)(Nc1nccs1)c1ccc(NCc2ccccc2)cc1	3.1%
COC(=O)c1c(NC(=O)CCCOc2cccc(C)c2)sc2c1CCC2	-16.2%
CN1CCc2nc(C(=O)N[C@@H]3C[C@@H](C(=O)N(C)C)CC[C@@H]3NC(=O)C(=O)Nc3ccc(Cl)cn3)sc2C1	?	CHIKV nsP2 cell=-10.1%;NSP2 full ctr=14.4%;Furin counter=12.2%;NS23 peptide cs=5.8%;Papain counter=-4.0%;nsP2pro conf qHTS=-11.6%;HCV NS3 4A cs=i
CC1=C(c2ccc(Cl)cc2)S(=O)(=O)N=C1N1CCN(c2cccc(C)c2C)CC1	-29.7%
Cc1ccc(S(=O)(=O)Nc2cc(SCC(=O)O)c(O)c3ccccc23)cc1[N+](=O)[O-]	.	CHIKV nsP2 cell=?;NSP2 full ctr=4.11µM*;Furin counter=-9.4%;NS23 peptide cs=2.59µM*;Papain counter=18.3µM*;nsP2pro conf qHTS=0.895µM*;HCV NS3 4A cs=i
CCOc1ccccc1NC(=O)C1CCCN1S(=O)(=O)c1ccc2nc(-c3ccccc3)[nH]c2c1 (stereo not drawn)	-10.9%
COC(=O)C1=C(c2ccccc2)c2ccccc2S(=O)(=O)N1CC(=O)Nc1ccccc1Cl	-11.8%
CC(=O)c1c(C)c2cnc(Nc3ccc(N4CCNCC4)cn3)nc2n(C2CCCC2)c1=O	-9.9%
COc1ccc(OC)c(NC(=O)CCc2c(C)nc3c(c(C)nn3C(C)(C)C)c2C)c1	-14.5%
C=C(CO)C(=O)O[C@H]1CC(=C)[C@@H]2C[C@H](O)C(=C)[C@@H]2[C@H]2OC(=O)C(=C)[C@@H]21	4.1%
O=C1CCCC2=C1C(c1[nH]ncc1Cl)NC(=NCc1cccs1)N2 (stereo not drawn)	1.2%
O=C(Nc1cccc(C(F)(F)F)c1)c1cnn(-c2cccc(F)c2)c1C1CCNCC1	8.91µM*	CHIKV nsP2 cell=113.7%;NSP2 full ctr=11.6µM*;Furin counter=-7.0%;NS23 peptide cs=?;Papain counter=2.5%;nsP2pro conf qHTS=?;HCV NS3 4A cs=7.3µM*
COc1cccc(CNC(=O)C(=O)NCC(c2ccco2)S(=O)(=O)c2cccs2)c1 (stereo not drawn)	-21.0%
Cn1c(=O)n(C)c2cc(N3CCCC3)c(NC(=O)Nc3ccccc3)cc21	-12.1%
Cc1ccc(C)c(S(=O)(=O)c2nnn3c2nc(N2CCCC2)c2sccc23)c1	-15.0%
O=C(COc1ccccc1)N[C@H]1CO[C@H]2[C@@H]1OC[C@@H]2Nc1nccc(-c2cccs2)n1	-12.4%
CCC(Sc1nc2cc3c(cc2c(=O)n1CCCC(=O)NCc1ccc2c(c1)OCO2)OCO3)C(=O)NCCCOC (stereo not drawn)	-16.9%
Oc1c(C(c2ccc(Cl)cc2Cl)N2CCOCC2)sc2nc(-c3ccco3)nn12 (stereo not drawn)	-20.4%
SMILES	nsP2pro inh	others
Cc1c(C(=O)Nc2ccc(N3CCC(N4CCOCC4)CC3)c(C#N)c2)cnn1-c1ccc(Cl)cc1	-28.1%
CC(O)c1ccc(-c2ccc3ncnc(NCc4nccs4)c3c2)o1 (stereo not drawn)	10µM*	CHIKV nsP2 cell=?;NSP2 full ctr=11.6µM*;Furin counter=-19.6%;NS23 peptide cs=23.1µM*;Papain counter=41.1%;nsP2pro conf qHTS=-52.9%;HCV NS3 4A cs=11.6µM*
Cc1cccc(C(=O)Nc2ccc(N3CCC(CCN4CCOCC4)CC3)c(C(=O)O)c2)c1	4.47µM*!	CHIKV nsP2 cell=8.6%;NSP2 full ctr=-10.1%;Furin counter=2.6%;NS23 peptide cs=-3.4%;Papain counter=-3.2%;nsP2pro conf qHTS=22.0%;HCV NS3 4A cs=?
CC1(C)Cc2c(-c3ccccc3)c(-c3ccc(Cl)cc3)c(CC(=O)O)n2C1	-7.8%
CCOC(=O)N1CCN(Cc2nc3cc(NC(=O)c4cccc(C)c4)ccc3n2C(C)C)CC1	2.2%
Cc1ccc(CN(Cc2cccn2-c2nnc(N3CCCC3=O)s2)C(=O)Nc2ccc(F)cc2)cc1	-12.2%
COc1ccc(NC(=O)Cn2c(=O)n(-c3ccc(C)c(C)c3)c(=O)c3c4c(sc32)CCCCC4)cc1Cl	-11.0%
Cc1ccc(-n2nc(C(=O)N3CCN(c4cccc(C(F)(F)F)c4)CC3)c(=O)n(C)c2=O)cc1	-2.7%
COc1cccc(COC2CN(C(=O)CCn3nccc3C)CC(=O)N(Cc3ccccn3)C2)c1 (stereo not drawn)	-12.0%
CS(=O)(=O)CCNCc1nc(-c2ccc3ncnc(Nc4ccc(OCc5cccc(F)c5)c(Cl)c4)c3c2)cs1	89.2%[5.1 µM]
FC(F)(F)c1ccc(Nc2nc3ccc(Oc4ccnc(-c5ncc(C(F)(F)F)[nH]5)c4)cc3[nH]2)cc1	268.0%
Cc1c(-c2cnccn2)ssc1=S	4.95µM*!	CHIKV nsP2 cell=?;NSP2 full ctr=13µM*;Furin counter=-13.3%;NS23 peptide cs=9.19µM*;Papain counter=-23.3%;nsP2pro conf qHTS=4µM*;HCV NS3 4A cs=i
O=C(c1ccc(C(F)(F)F)cc1)N1CC2CC(C1)[C@H]1CCCC(=O)N1C2 (stereo partly drawn)	-1.4%
COC(=O)C1=C(C)NC(C)=C(C(=O)OCCc2ccc(N3CCN(C(c4ccccc4)c4ccccc4)CC3)cc2)C1c1cccc([N+](=O)[O-])c1 (stereo not drawn)	1.2%
COc1cccc(CN2CCOCCNC(=O)CC2)c1	-11.6%
CSc1ccc(-c2cccc(C(=O)NCC(=O)N3CCCC3)c2)cc1	i
O=C1NCCCCCN(C(=O)Cc2cccc(F)c2)[C@H]2CCC[C@@H]12	-4.0%
COCCNC(=O)Nc1ccc2nc(-c3cccs3)c(-c3cccs3)nc2c1	?	CHIKV nsP2 cell=-3.8%;NSP2 full ctr=33.8%;Furin counter=-9.9%;NS23 peptide cs=-9.6%;Papain counter=49.2%;nsP2pro conf qHTS=8.5%;HCV NS3 4A cs=i
Cc1cnc(-c2ccccc2C2CC2)nc1NCc1ccc(-c2cccnc2)cc1	i
CCN1C(=O)c2ccccc2Sc2ccc(NC(=O)c3cccc(C)c3)cc21	-4.5%
COc1ccc(NC(=O)C(OC(=O)CNC(=O)c2ccccc2)c2ccccc2)cc1F (stereo not drawn)	-4.7%
C/C(=N\N=C(N)N)c1cc(NC(=O)CCCCCCCCC(=O)Nc2cc(/C(C)=N/N=C(N)N)cc(/C(C)=N/N=C(N)N)c2)cc(/C(C)=N/N=C(N)N)c1	5.56µM*	CHIKV nsP2 cell=71.3%;NSP2 full ctr=13µM*;Furin counter=11.6µM*;NS23 peptide cs=13µM*;Papain counter=-16.9%;nsP2pro conf qHTS=6.34µM*;HCV NS3 4A cs=11.6µM*
CC(C)(C)OC(=O)N1CCC(c2c(C(=O)NCCN3CCOCC3)cnn2-c2cccc(F)c2)CC1	-0.6%
COC(=O)c1cc2sc(C)cc2n1Cc1ccc(F)cc1Cl	-15.9%
COc1ccc(-c2ccc(NS(=O)(=O)c3ccccc3)cc2)nn1	-2.0%
